The values below come from PubChem BioAssay (EPA / NIEHS).

Some structures have more than one record in an assay (separate samples or runs), and their calls can disagree. Active and inactive are the calls of the source. How the source made its calls: active means hit-call score of the fitted dose curve at least 0.9, where 1 is the maximum; inactive means score below 0.9.

The nature of this assay: ATG_E_Box_CIS: Attagene CIS-FACTORIAL HepG2 Assay for human Enhancer Box (E-box) (AID 2282936). Conditions: HepG2 E-box cis-reporter transcription, actives raise or lower the signal. The protocol:
ATG_CIS is a cell-based, multiplexed-readout assay that uses HepG2, a human liver cell line, with measurements taken at 24 hours after chemical dosing in a 24-well plate.ATG_E_Box_CIS is one of 52 assay component(s) measured or calculated from the ATG_CIS assay. It is designed to make measurements of mRNA induction, a form of inducible reporter, as detected with fluorescence intensity signals by Reverse transcription polymerase chain reaction (RT-PCR) and Capillary electrophoresis technology.Data from the assay component ATG_E_Box_CIS was analyzed into 1 assay endpoint. This assay endpoint, ATG_E_Box_CIS, was analyzed with bidirectional fitting relative to DMSO as the negative control and baseline of activity. Using a type of inducible reporter, measures of mRNA for gain or loss-of-signal activity can be used to understand the reporter gene at the transcription factor-level as they relate to the gene USF1. Furthermore, this assay endpoint can be referred to as a primary readout, because this assay has produced multiple assay endpoints where this one serves a reporter gene function. To generalize the intended target to other relatable targets, this assay endpoint is annotated to the dna binding intended target family, where the subfamily is basic helix-loop-helix protein.
Human liver HepG2 cells are transiently transfected with multiple reporter transcription units (MRTUs) in 6-well plates using FuGene 6 reagent (Roche; 3 ml FuGene/1 mg DNA). The MRTU constructs are regulated by a cis-regulating element (promoter). […] A major difference between the CIS and TRANS system is that in CIS activities of endogenous TFs are measured, whereas the TRANS assay evaluates changes in activities of exogenous, chimeric NR-Gal4 proteins. […] At the end of 24 hour incubation, total RNA was isolated using TriZol reagent (Invitrogen). The isolated RNA is then reverse-transcribed using oligo(dT) primer and Mo-MLV reverse transcriptase (Invitrogen) with DNAse I (Ambion) treatment for 30 min. The one-tenth of the produced cDNA was amplified by PCR using Taq DNA polymerase (Invitrogen) and two reporter sequence-specific primers. The PCR products were fluorescently labeled by primer extension with 6-arboxyfluorescein (6-FAM) 5'-labeled reporter sequence-specific primer (2 min at 95 C, 20 s at 68 C and 10 min at 72 C) and these products were digested with 5U of HpaI (New England Biolabs) for 2h at 37 C. The fragments were purified using Qiaquick PCR columns (Qiagen), analyzed on an ABI 3130xL genetic analyzer (Applied Biosystems) with peak positions identified by using a set of X-rhodamine (ROX)-labeled MapMarker1000 molecular weight standards (BioVentures). The raw capillary electrophoresis data was processed using Attagraph software (Attagene).
On to `COc1cc(OC)nc(Sc2cccc(Cl)c2C(=O)O)n1`, for which the outcome was inactive.

Turning to `CSc1nnc(C(C)(C)C)c(=O)n1N`, the result was inactive.

With `CCCCOC(=O)[C@@H](C)Oc1ccc(Oc2ccc(C#N)cc2F)cc1`, the result was inactive.

With `CCOC(=O)CC(SP(=O)(OC)OC)C(=O)OCC` (stereo not given), the result was inactive.

In the case of `CC[C@H](C)[C@H]1O[C@]2(C=C[C@@H]1C)C[C@@H]1C[C@@H](C/C=C(\C)[C@@H](O[C@H]3C[C@H](OC)[C@@H](O[C@H]4C[C@H](OC)[C@@H](NC)[C@H](C)O4)[C@H](C)O3)[C@@H](C)/C=C/C=C3\CO[C@@H]4[C@H](O)C(C)=C[C@@H](C(=O)O1)[C@]34O)O2`, the outcome was inactive.

For the compound `CCOP(=O)(SC(C)CC)N1CCSC1=O` (stereo not given), the outcome was inactive.

Regarding `CC(=NC#N)N(C)Cc1ccc(Cl)nc1`, the outcome was inactive.

Take `CCOP(=S)(OCC)SCCSCC`: the outcome was inactive.

Turning to `C=C(C)[C@H]1Cc2c(ccc3c2O[C@@H]2COc4cc(OC)c(OC)cc4[C@@H]2C3=O)O1`, the outcome was inactive.

Consider `O=[N+]([O-])c1cc(C(F)(F)F)c(Cl)c([N+](=O)[O-])c1Nc1ncc(C(F)(F)F)cc1Cl`, for which the AC50 was 15.2 µM (active) and the outcome was inactive.

On to `CSC1=N[C@@](C)(c2ccccc2)C(=O)N1Nc1ccccc1`, for which the outcome was inactive.

As to `FC(F)C(F)(F)OCC(Cn1cncn1)c1ccc(Cl)cc1Cl` (stereo not given), the outcome was inactive.

As to `CCNc1nc(Cl)nc(NC(C)(C)C#N)n1`, the outcome was inactive.

For `C#CCC1=C(C)C(OC(=O)C2C(C=C(C)C)C2(C)C)CC1=O` (stereo not given), the AC50 is 78.6 µM (active).

Take `CCOP(=S)(OCC)OC(Cl)C(Cl)(Cl)Cl` (stereo not given): the result was inactive.

Turning to `O=c1ccc(=O)[nH][nH]1`, the outcome was inactive.

In the case of `COP(=O)(OC)OC(Br)C(Cl)(Cl)Br` (stereo not given), the outcome was inactive.

For the compound `CCOP(=S)(OCC)Oc1ccc2c(C)c(Cl)c(=O)oc2c1`, the outcome was inactive.

As for `Nc1nc(N)nc(NC2CC2)n1`, the result was inactive.

With `COc1ccc(C(=CC(=O)N2CCOCC2)c2ccc(Cl)cc2)cc1OC`, the outcome was inactive.

As for `N#CSCSC#N`, the result was inactive.

For the compound `CC(C)=CC1C(C(=O)OCN2C(=O)C3=C(CCCC3)C2=O)C1(C)C` (stereo not given), the outcome was inactive.

As for `Cc1ccn2nc(S(=O)(=O)Nc3c(F)cccc3F)nc2n1`, the result was inactive.

In the case of `CC1=NNC(=O)N(/N=C/c2cccnc2)C1`, the result was inactive.

Take `CCc1cccc(CC)c1N(COC)C(=O)CCl`: the result was inactive.

Consider `CC(C)N(C(=O)SCC(Cl)=C(Cl)Cl)C(C)C`, for which the result was inactive.

Turning to `S=C1NCCN1`, the result was inactive.

For the compound `CCC(CC)Nc1c([N+](=O)[O-])cc(C)c(C)c1[N+](=O)[O-]`, the result was inactive.

On to `Nc1c(Cl)cc([N+](=O)[O-])cc1Cl`, for which the outcome was inactive.

For `CCc1cccc(C)c1N(C(=O)CCl)C(C)COC` (stereo not given), the outcome was inactive.

As to `CNC(=O)Oc1cccc2c1OC(C)(C)O2`, the outcome was inactive.

As to `CCC(=O)Nc1ccc(Cl)c(Cl)c1`, the outcome was inactive.

In the case of `Cc1cc(C2CC2)nc(Nc2ccccc2)n1`, the outcome was inactive.

For `CCc1cnc(C2=NC(C)(C(C)C)C(=O)N2)c(C(=O)O)c1` (stereo not given), the result was inactive.

Turning to `CCCCSP(=O)(SCCCC)SCCCC`, the half-maximal activity concentration (AC50) is 56.5 µM (active).

Take `CN(C)C(=O)Nc1cccc(C(F)(F)F)c1`: the outcome was inactive.

`CCC(=NOC/C=C/Cl)C1=C(O)CC(C2CCOCC2)CC1=O` (stereo not given): the outcome was inactive.

For `CC(C1CC1)C(O)(Cn1cncn1)c1ccc(Cl)cc1` (stereo not given), the result was inactive.

In the case of `CCCOCC(=Nc1ccc(Cl)cc1C(F)(F)F)n1ccnc1`, the outcome was inactive.

As a reminder, the AC50 is the midpoint of the concentration-response curve, whichever way the signal moves.
